Rows were chosen to be rich in hits. Some 5.4% of all compounds tested hit in one or more screens of this group.
MIN6 prolif-1 = inducers of MIN6 beta-cell proliferation, primary screen, ATP luminescence, uHTS. MIN6 cells proliferation, ATPlite luminescence, 48 h; cells starved in 0.2% serum; 100% = growth in 10% serum. proliferation, % at 10 µM. actives 0.29% (n = 330,000). AID 2380, 2010;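 active = compounds whose signal lies at least 3.5 SD above the mean of all wells on their plate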
ALR inh = inhibitors of human ALR sulfhydryl oxidase, primary screen, biochemical, H2O2 detection, HRP-luminol luminescence, single point; FAD-linked sulfhydryl oxidase ALR (Homo sapiens), P55789; purified ALR, DTT oxidation; inhibition, % (no concentration beside the values); actives 3.8% (n = 290,000); AID 485317, 2010;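 active = mean replicate inhibition above about 79%, with every replicate also reaching it, limit read from the data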
Target sequence (P55789 whole entry, looked up): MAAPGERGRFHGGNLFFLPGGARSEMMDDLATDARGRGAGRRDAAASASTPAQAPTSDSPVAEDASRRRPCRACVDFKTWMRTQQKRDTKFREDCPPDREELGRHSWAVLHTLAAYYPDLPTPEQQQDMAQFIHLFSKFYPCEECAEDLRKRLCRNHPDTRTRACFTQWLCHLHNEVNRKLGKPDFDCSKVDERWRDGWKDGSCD
SMARCA2 act = SMARCA2 (BRM) function activators, primary screen, cell-based, luminescence, high throughput; MG213 cells, MMTV-luciferase reporter, dexamethasone, overnight; AID 652017, 2013; activation, % at 9.1 µM; actives 1% (n = 370,000); in the data active = activation above about 7.8%
Exocytosis inh = LAMP-1 surface exposure blockers, TALL-104 cells – cell-based, flow cytometry, MLPCN library, primary screen; TALL-104 LAMP-1 surface exposure; cells stimulated with thapsigargin and PMA; inhibition, % at 10 µM; actives 0.66% (n = 360,000); AID 651702, 2012;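 active = inhibition above about 55%, limit read from the data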
GASC-1 inh = inhibitors of GASC-1 histone demethylase, primary screen, biochemical, fluorescence, DELFIA europium; GST-JMJD2C(1-420) H3K9me3 demethylation; inhibition, % at 2.35 µM; actives 0.069% (n = 330,000);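 active = more than half of a compound's replicate wells show inhibition beyond 50%, single wells judged on their own value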;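 also: signal counts dimethyl H3K9 product captured on neutravidin plate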
PfM18AAP inh = PfM18AAP inhibitors, malaria aminopeptidase, primary screen, biochemical, QFRET, recombinant enzyme; H-Glu-NHMec fluorogenic cleavage; inhibition, % at 7.35 µM; actives 1.2% (n = 290,000);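 active = inhibition above the campaign mean inhibition over all tested compounds plus 3 SD, cut at about 28% in these data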
MIN6 prolif-2 = inducers of beta-cell proliferation in MIN6, confirmation, MIN6 cells, mouse | proliferation increase, % at 50 µM | 920 tested, under 10 active | ATPlite luminescence, 48 h; cells kept in 0.2% serum; scaled between 0.2% and 10% serum | shares compounds with MIN6 prolif-1;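 active = proliferation increase above 40% at any of the four tested concentrations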
Of the large screens only hits and unclear results are named; the others gave an inactive call (follow-up assays come after a bar, where shown).

O=C(c1ccc(-n2ccnc2)cc1)N1CCCC(CO)(Cc2cccc(Cl)c2)C1 (configuration not stated)	MIN6 prolif-1 16 | MIN6 prolif-2 inactive
COc1ccccc1C(=O)NCC(C)(C)CN=C1NS(=O)(=O)c2ccccc21	MIN6 prolif-1 6.6 (no result: ALR inh) | MIN6 prolif-2 inactive
Cc1cc2oc(=O)sc2cc1NS(=O)(=O)c1cccc2cccnc12	none
O=C1CN(S(=O)(=O)c2ccccc2)c2ccccc2N1	MIN6 prolif-1 13 | MIN6 prolif-2 inactive
Oc1ccccc1-c1nc(N2CCCC2)c2ccccc2n1	MIN6 prolif-1 7.0 | MIN6 prolif-2 inactive
COc1ccc(NC(C)=O)cc1S(=O)(=O)Nc1ccc2c(c1)OCCO2	MIN6 prolif-1 7.9 | MIN6 prolif-2 inactive
O=C(NCc1ccco1)c1c(O)c2cccc3c2n(c1=O)CCC3	MIN6 prolif-1 8.8 | MIN6 prolif-2 inactive
O=C(Nc1ccccc1)Nc1c(-c2ccccc2)nc2ncccn12	none (no result: MIN6 prolif-1, ALR inh, Exocytosis inh, GASC-1 inh, PfM18AAP inh)
CC(NC(=O)/C(C#N)=C/c1ccc(N2CCOCC2)cc1)c1ccccc1 (configuration not stated)	none
CCC(C)C(=O)Nc1cc(Cl)ccc1C(=O)O (configuration not stated)	none
CC(CCN1CCC(C(O)(c2ccccc2)c2ccccc2)CC1)Oc1cc(F)cc(C#N)c1 (configuration not stated)	none (no result: MIN6 prolif-1, ALR inh, Exocytosis inh, GASC-1 inh, PfM18AAP inh)
C[C@H]1C(c2ccccc2F)O[C@]2(C[C@H](O)c3c(ccc4ccccc34)O2)C[C@@H]1O (some centres not stated)	none (no result: MIN6 prolif-1, ALR inh, Exocytosis inh, GASC-1 inh, PfM18AAP inh)
Fc1ccccc1N1CCN(c2ncnc3nc[nH]c23)CC1	MIN6 prolif-1 11 | MIN6 prolif-2 inactive
CCN(C1CCCCC1)S(=O)(=O)c1ccc(OC)c(C)c1	none (no result: ALR inh)
COc1ccc(CCC(=O)OCC(=O)NCc2ccc(OC)c(OC)c2)cc1OC	MIN6 prolif-1 9.2 (no result: PfM18AAP inh) | MIN6 prolif-2 inactive
Cc1cc(SCC(=O)NC2CCCC2)nc2ccccc12	none
O=C(NC1CCCCN(Cc2ccc(Cl)cc2)C1=O)c1ccc(COc2ccccc2)cc1 (configuration not stated)	none (no result: MIN6 prolif-1, ALR inh, Exocytosis inh, GASC-1 inh, PfM18AAP inh)
CCCCn1c(SCC(=O)Nc2sc3c(c2C(N)=O)CCC3)nnc1-c1ccccc1	MIN6 prolif-1 8.3, GASC-1 inh inconclusive | MIN6 prolif-2 inactive
CCCCn1c(-c2nonc2N)nc2ccccc21	MIN6 prolif-1 8.1 | MIN6 prolif-2 inactive
COc1cc2[nH]c(C(=O)N3CC(C)OC(C)C3)cc2c(OC)c1OC (configuration not stated)	MIN6 prolif-1 9.0 | MIN6 prolif-2 inactive
C=CCn1cc([N+](=O)[O-])nc1C	MIN6 prolif-1 7.8 | MIN6 prolif-2 inactive
COc1ccccc1C(=O)Nc1sc(C(=O)N2CCCC2)c(C)c1C#N	MIN6 prolif-1 8.8 | MIN6 prolif-2 inactive
COc1ccc(S[C@]2(C(=O)N(C)C)CC(=O)N(c3ccc(Cl)cc3)[C@@H]2c2ccc(OC)cc2)cc1	none (no result: MIN6 prolif-1, ALR inh, Exocytosis inh, GASC-1 inh, PfM18AAP inh)
COC(=O)c1ccc(OC(=O)CS(=O)c2ccccc2[N+](=O)[O-])cc1 (configuration not stated)	none
CCC(C)NC(=O)CCSc1ccc(C)cc1 (configuration not stated)	MIN6 prolif-1 0.0 (no result: ALR inh) | MIN6 prolif-2 inactive
CCOC(=O)c1ccc(NC(=O)CC2SC3=NCCN3C2=O)cc1 (configuration not stated)	MIN6 prolif-1 5.8 | MIN6 prolif-2 inactive
O=C(C1CCN(S(=O)(=O)c2ccc3[nH]c(=O)oc3c2)CC1)N1CCCN(Cc2ccccc2)CC1	none (no result: MIN6 prolif-1, ALR inh, Exocytosis inh, GASC-1 inh, PfM18AAP inh)
Clc1ccccc1N1CCN(c2ncnc3nc[nH]c23)CC1	MIN6 prolif-1 13 | MIN6 prolif-2 inactive
COc1ccc(S(=O)(=O)NCC(=O)N2CCN(c3ccccn3)CC2)c(OC)c1	none (no result: MIN6 prolif-1, ALR inh, Exocytosis inh, GASC-1 inh, PfM18AAP inh)

Source: PubChem BioAssay
